# From PubChem BioAssay (Tox21)
# Results filed as inconclusive are left out. Unmarked numbers belong to inactive results. Calls of active or inactive are those of the source. Calls come from the whole dose curve; as a rule, active = well fitted cell-killing curve with a large enough effect in the repeat runs; inconclusive = weak or mixed curves, or effect the other way; inactive = flat fitted curve, though single readings scatter.
# Test: qHTS assay to identify small molecule antagonists of the androgen receptor (AR) signaling pathway using the MDA cell line - cell viability counter screen (AID 743041; note: nearly all actives have a fitted effect of over 45% in size)
# Conditions: MDA-kb2 viability, CellTiter-Fluor, 16 h, cells co-treated with R1881 androgen agonist; series mostly up to 70.3 µM; viability change, negative = cytotoxic: at the top concentration
# Outline: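 Same-well cytotoxicity was assessed by CellTiter-Fluor in MDA-kb2 AR-luc cells after 16 h of compound treatment under R1881 agonism.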
# % is set by controls: 0 for no effect and ±100 for the full control effect; potency is the fitted concentration of half-maximal effect.
SMILES,"viability change, negative = cytotoxic",Potency
FC(F)(F)C(F)(F)C(F)(F)C(F)(F)C(F)(F)C(F)(F)F,1.57%,
O=C1/C(=C\c2cccs2)CCC/C1=C\c1cccs1,-19%,
C/C=C1\NC(=O)[C@H]2CSSCC/C=C/[C@H](CC(=O)N[C@H](C(C)C)C(=O)N2)OC(=O)C(C(C)C)NC1=O (some centres not stated),,7.5 µM (active)
CCCCCCCCCCCCCCCCCCCCCCO,-0.863%,
OCCO[C@@H]1[C@@H](O)[C@H](O)[C@@H](CO)O[C@@H]1O,2.08%,
CCC[C@@]1(CCc2ccccc2)CC(O)=C([C@H](CC)c2cccc(NS(=O)(=O)c3ccc(C(F)(F)F)cn3)c2)C(=O)O1,-0.53%,
CCCCCCCCCCCCCCCCCC(=O)[O][Al],-0.752%,
CCN(CC)c1ccc(C(=C2C=CC(=[N+](CC)CC)C=C2)c2ccccc2)cc1,,2.66 µM (active)
C[C@H]1C[C@H]2[C@@H]3CCC4=CC(=O)C=C[C@]4(C)[C@@]3(F)[C@@H](O)C[C@]2(C)[C@@]1(O)C(=O)CCl,-13.4%,
c1ccc2c(c1)Sc1ccccc1N2CCN1CCCC1,-19.1%,
CCCCC(F)(F)[C@@]1(O)CC[C@H]2[C@@H](CC(=O)[C@@H]2CCCCCCC(=O)O)O1,-2.24%,
CO/N=C(\C(=O)N[C@@H]1C(=O)N2C(C(=O)O)=C(CSc3nnnn3C)CS[C@H]12)c1csc(N)n1,-5.46%,
CS(=O)(=O)Nc1cc2occ(NC=O)c(=O)c2cc1Oc1ccccc1,-2.18%,
Nc1ncnc(Nc2ccc(Cl)cc2)n1,-0.512%,
Cc1c(N)nc(C(CC(N)=O)NCC(N)C(N)=O)nc1C(=O)NC(C(=O)NC(C)C(O)C(C)C(=O)NC(C(=O)NCCc1nc(-c2nc(C(=O)NCCCN[C@@H](C)c3ccccc3)cs2)cs1)C(C)O)C(O[C@@H]1O[C@@H](CO)[C@@H](O)[C@H](O)[C@@H]1O[C@H]1O[C@H](CO)[C@@H](O)[C@H](OC(N)=O)[C@@H]1O)c1cnc[nH]1 (some centres not stated),-18.3%,
C[C@]12CC[C@@H]3c4ccc(OS(=O)(=O)O)cc4CC[C@H]3[C@@H]1CCC2=O,4.93%,
CN1[C@@H]2CC[C@H]1CC(OC(c1ccccc1)c1ccccc1)C2 (some centres not stated),,inactive
CCCc1ccc(C(=O)O)cc1,3.77%,
Cc1cccc(C)c1Nc1ncccc1C(=O)O,-16.2%,

SMILES,"viability change, negative = cytotoxic",Potency
O=C1O[C@H]2[C@H](O)[C@@H]1OC(O)[C@H]2O (some centres not stated),-1.88%,
CC(C)(C)NCC(O)c1ccc(O)c(CO)n1 (configuration not stated),9.21%,
Nc1nc(=O)n([C@@H]2CS[C@H](CO)O2)cc1F,-3.31%,
NCCCC[C@H](NC(=O)[C@@H]1CCCN1C(=O)[C@@H]1CSSC[C@H](N)C(=O)N[C@@H](Cc2ccccc2)C(=O)N[C@@H](Cc2ccccc2)C(=O)N[C@@H](CCC(N)=O)C(=O)N[C@@H](CC(N)=O)C(=O)N1)C(=O)NCC(N)=O,-4.94%,
CCCCCCCCCCCCCCCC(=O)OC[C@@H](NC(=O)C(Cl)Cl)[C@H](O)c1ccc([N+](=O)[O-])cc1,-2.75%,
N=C(N)c1ccc(OCCCOc2ccc(C(=N)N)cc2Br)c(Br)c1,7.13%,
N[C@H](CC(=O)O)C(=O)O,1.48%,
CS(=O)(=O)OCCCNCCCOS(C)(=O)=O,17.2%,
O=[n+]1ccn([O-])c2ccccc21,-5.89%,
O=C(O)[C@H]1/C(=C/CO)O[C@@H]2CC(=O)N21,-10.3%,
CCC(=O)OCC(=O)[C@@]1(OC(=O)CC)[C@@H](C)C[C@H]2[C@@H]3CCC4=CC(=O)C=C[C@]4(C)[C@@]3(Cl)[C@@H](O)C[C@@]21C,-2.75%,
COc1ccc(CNCC(O)COc2ccc3[nH]c(=O)ccc3c2)cc1OC (configuration not stated),-1.5%,
O=C(O)C1CCCN1 (configuration not stated),2.76%,
Cc1ccc(C2(O)CCN(CCCC(=O)c3ccc(F)cc3)CC2)cc1,-9.03%,
CC(C(=O)O)c1ccc(C2CCCCC2)c2ccccc12 (configuration not stated),4.43%,
CCCCCCCN(CC)CCCC(O)c1ccc(NS(C)(=O)=O)cc1 (configuration not stated),-2.77%,
CC(C)(C)CC(=O)OCC(=O)[C@@]12OC(C)(C)O[C@@H]1C[C@H]1[C@@H]3CCC4=CC(=O)C=C[C@]4(C)[C@@]3(F)[C@@H](O)C[C@@]12C,9.02%,
CO/N=C(\C(=O)N[C@@H]1C(=O)N2C(C(=O)O)=CCS[C@H]12)c1csc(N)n1,-0.0259%,
